# Bioassay records from PubChem BioAssay.
# Rows were chosen to be rich in hits. Some 12% of all compounds tested hit in one or more screens of this group.
# HP1b binding inh: blocks HP1-beta chromodomain binding to methylated histone tails | actives 0.56% (n = 390,000) | Potency, µM (highest dose often 114 µM), without a hit: at the top dose activity change, negative = inhibition, hits mostly inhibitors | AID 540317 | AlphaScreen HP1-beta / biotin-H3K9me3 peptide binding; also: nearly all actives have a fitted effect of over 70% in size
# Target sequence (P83916 whole entry, looked up): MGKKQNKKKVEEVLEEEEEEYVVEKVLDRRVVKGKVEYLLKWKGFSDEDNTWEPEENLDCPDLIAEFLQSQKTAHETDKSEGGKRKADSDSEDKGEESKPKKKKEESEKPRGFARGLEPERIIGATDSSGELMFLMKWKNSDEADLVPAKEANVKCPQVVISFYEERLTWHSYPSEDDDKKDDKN
#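 Compound inhibition of the preformed complex between 50 nM HP1-beta and 50 nM biotinylated H3K9me3 peptide was read by AlphaScreen. Buffer was PBS pH 7.4 with 0.01% Tween-20. Incubations ran 30 min at room temperature, with 10 ug/mL donor/acceptor beads.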
# G9a block: G9a (human) methyltransferase inhibition; Q96KQ7; G9a H3K9 monomethylation, AlphaScreen, 2 h; Potency, µM (series often up to 102 µM), inactives show top-dose activity, negative = inhibition, actives largely listed as inhibitors; actives 8.8% (n = 350,000); AID 504332; also: % is scaled to controls: 0 for no effect and ±100 for the full control effect; nearly all actives have a fitted effect of over 75% in size
# Target sequence (Q96KQ7 913-1193 limits assumed): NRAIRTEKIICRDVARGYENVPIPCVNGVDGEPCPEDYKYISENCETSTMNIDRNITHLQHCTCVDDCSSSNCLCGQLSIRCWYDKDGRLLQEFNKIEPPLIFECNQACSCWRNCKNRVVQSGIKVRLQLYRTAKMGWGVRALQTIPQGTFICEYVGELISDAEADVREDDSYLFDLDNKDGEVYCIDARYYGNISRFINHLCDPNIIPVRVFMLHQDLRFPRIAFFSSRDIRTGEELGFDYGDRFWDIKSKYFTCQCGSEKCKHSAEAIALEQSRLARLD
#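 AlphaScreen detection with an anti-monomethyl H3K9 antibody quantified product after a 2 h room-temperature reaction containing 500 nM biotinylated H3K9 peptide, 20 µM SAM and 20 nM enzyme, which had been preincubated 15 min with compound.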
# BAZ2B block: BAZ2B (human) inhibition; AlphaScreen BAZ2B-H3K14Ac peptide displacement; Potency, µM (top dose mostly 114 µM), without a hit: top-dose activity change, negative = inhibition, most hits filed as inhibitors; actives 4.4% (n = 360,000); AID 504333; also: % is scaled to controls: 0 for no effect and ±100 for the full control effect; nearly all actives have a fitted effect of over 60% in size
#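 Inhibition is scored as reduced AlphaScreen emission. The BAZ2B/b-H3(5-23)K14Ac complex (50 nM each) in PBS pH 7.4, 0.01% Tween-20 meets compound (up to 110 uM) for 30 min at RT before bead addition.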
# Sfp inh: inhibitors of Bacillus subtilis Sfp phosphopantetheinyl transferase. Potency, µM, for the others: largest response in the series, negative = inhibition, most hits filed as inhibitors. AID 1490. actives 3.5% (n = 310,000). Q9F4F7. Biochemical Sfp PPTase activity, qHTS;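 also: the enzyme is Sfp with the accession as filed and its product quenches rhodamine fluorescence; 0% = enzyme reaction without inhibitor and -100% = no enzyme wells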
#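 Fluorescence-quenching assay: 15 nM Sfp-PPTase preincubated 15 min at room temperature with compound, then 5 uM rhodamine-CoA and 12.5 uM BHQ-2-labelled YbbR peptide added. Fluorescence (ex 525/em 598 nm) read at start and after 30 min; difference gives rate.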
# JMJD2A Tudor: JMJD2A Tudor domain (human) inhibition; Potency, µM (doses to about 114 µM), inactives show top-dose activity change, negative = inhibition, actives largely listed as inhibitors; actives 4.4% (n = 390,000); AlphaScreen JMJD2A-Tudor / H3K4me3 peptide binding; O75164; also: % is scaled to controls: 0 for no effect and ±100 for the full control effect; nearly all actives have a fitted effect of over 50% in size
# Active calls of the source: *; ? = inconclusive; . = no result given; ! = not active in a repeat; [ ] = remark or other dose. Calls follow the shape of the dose curve; as a rule, active = well fitted curve in the direction sought with a large enough effect; inconclusive = small, poorly fitted or top-dose-only effect, or another doubt; inactive = no such curve, though single readings can be large; an effect the other way counts as inactive or inconclusive. Potency is read from the fitted curve at half-maximal effect.
SMILES,HP1b binding inh,G9a block,BAZ2B block,Sfp inh,JMJD2A Tudor
Cc1cccc2nc(CSC(=N)N)c(Br)n12,36%,8.9µM*,-31%,-9%,-1%
O=C(N/N=C/c1ccc(O)c2ncccc12)c1cccc(Br)c1,34%,-29%,8.9µM*,23%,22µM*
COc1ccc(-c2ccc3c(c2)S(=O)(=O)c2cccc(C(=O)N4CCN(C5CCCCC5)CC4)c2C3=O)cc1OC,-11%,.,.,.,79µM*
O=C(NCc1ccccc1)c1ccc(NC2=NC3CS(=O)(=O)CC3S2)cc1 (centres undefined),33%,15%,-13%,21%,8%
CC(C)(C)OC(=O)N/N=C/c1cc(N=Nc2ccccc2)ccc1O,-25%,17%[59 µM],?,21%,?
COc1ccc(O[C@H]2C=C[C@@H](c3ccccc3)O[C@@H]2COC(=O)CCC(C)=NO[C@@H]2O[C@H](COC(C)=O)[C@@H](OC(C)=O)[C@H](OC(C)=O)[C@H]2OC(C)=O)cc1,.,50µM*,-13%,-2%,.
CCOc1ccc(S(=O)(=O)N(CC(=O)NCCc2ccc(OC)cc2)c2ccccc2)cc1,32%,-43%[59 µM],-2%,.,-5%
CC1CCCN(C(=O)c2ccc(CSc3nc4ccncc4n3Cc3ccccc3)cc2)C1 (centres undefined),38%,?,-17%,.,-24%
O=C(NNC(=O)c1cc2ccccc2oc1=O)c1ccccc1,?,32µM*,3%,50µM*,-9%
O=C(CCS(=O)(=O)c1ccccc1)Nc1nc2cc3c(cc2s1)OCO3,38%,?,71µM*,-17%,-6%
CCOC(=O)Nc1ccc2c(c1)C(=NNC(N)=S)c1ccccc1-2,4%,.,.,.,?
Cc1c(C)n(Cc2ccccc2)c2ccc(C(=O)NCCN3CCOCC3)cc12,7%,?,?,0%,?
O/C(=C\c1ccc2ccccc2n1)c1ccc(O)cc1O,-4%,?,?,-2%,-21%
CCN1CCN(C/C(C)=C/c2ccccc2)CC1,23%,-25%,-6%,-5%,2%
Clc1ccc(SCCn2ccnc2)cc1,?,32µM*,56µM*,-18%,3.5µM*
Cc1cccc(NCc2ccccc2O)c1C,1%,?,-37%,4%,?
COc1cccc2sc(N(CCN(C)C)C(=O)/C=C/c3cccs3)nc12,11%,16µM*,.,1%,-33%
Cc1ccc(S(=O)(=O)n2c3ccccc3c3nnc(C(=O)c4ccccc4)nc32)cc1,.,.,.,12%,.
CS(=O)(=O)C1=NN2C(=N)/C(=C\c3ccc(OC(=O)c4ccco4)cc3)C(=O)N=C2S1,26%,45µM*,50µM*,-22%,-11%
Cc1ccc(C(=O)NC(C(=O)NC2CCCC2)c2ccccc2)cc1 (centres undefined),32%,.,-39%,10%,-1%
Cc1nn(C(C)C(=O)NNC(=S)Nc2ccc(F)cc2)c(C)c1[N+](=O)[O-] (centres undefined),17%,45µM*,0%,18%,-16%
CN(C)c1ccc(CN(Cc2ccco2)C(=O)c2ccco2)cc1,?,45µM*,?,-13%,32µM*
COC(=O)C1=C(C)N(c2cccc(C)c2)C(=O)/C1=C\c1cccs1,?,11µM*,10µM*,7%,?
CC(Oc1ccccc1)C(=O)Nc1cc(Cl)ccc1-n1cncn1 (centres undefined),24%,45µM*,-4%,.,-1%
COc1ccc2nc(N(Cc3cccnc3)C(=O)C3CCCCC3)sc2c1,30%,-22%[59 µM],-14%,.,-12%
SMILES,HP1b binding inh,G9a block,BAZ2B block,Sfp inh,JMJD2A Tudor
N#Cc1cccc(NC(=O)CSc2sc3c(O)cc(=O)[nH]c3c2C#N)c1,-20%,?,?,?,?
CC1(C)CC(=O)C(C=Nc2ccc(C(=O)c3ccccc3)cc2N=CC2=C(O)CC(C)(C)CC2=O)=C(O)C1,32%,40µM*,?,-89%,-34%
COc1cc(C(=O)N2CCCCCCC2)cc(OC)c1OC,.,-3%[12.7 µM],.,10%,.
NC(=O)CSc1nnc(-c2cccc(S(=O)(=O)N3CCOCC3)c2)n1C1CCCCCC1,-9%,8%,-4%,11%,?
c1ccc2c(NCCCN3CCOCC3)c3ccccc3nc2c1,.,50µM*,-15%,3%,.
C#CCOCCOCCOCCNc1nc(N2CCN(C(=O)[C@H](CCC(=O)O)n3cc(C(N)Cc4ccc(O)cc4)nn3)CC2)nc(N2CCN(C(=O)[C@H](CCC(=O)O)n3cc(C(N)Cc4ccc(O)cc4)nn3)CC2)n1 (some centres undefined),32%,?,50µM*,-7%,50µM*
c1ccn2c(SCc3ccc4c(c3)OCCO4)nnc2c1,32%,56µM*,?,?,-6%
COc1[nH]c(/N=C/c2ccco2)c(C#N)c1C#N,22µM*,.,.,.,32µM*
O=C(N/N=C1/CCS(=O)(=O)c2ccc(F)cc21)c1cccnc1,43%,-8%[12.7 µM],-15%,19%,-8%
Cc1ccccc1NC(=O)c1ccc2nc(N3CCOCC3)sc2c1,27%,-10%,-34%,-5%,-26%
CNC(=O)c1ccc(-c2sc3nc(N4CCOCC4)c4c(c3c2N)CCCC4)o1,42%,?,?,-28%,?
CCOC(=O)c1c(C)[nH]c(C)c1S(=O)(=O)NCC(=O)Nc1ccc(C)c(N(C)C)c1,21%,-17%[59 µM],-19%,.,-14%
O=[N+]([O-])c1ccc(NC(=S)NCCc2ccccc2)cc1,?,45µM*,?,-18%,?
CCOc1ccc(C(=O)OCCN(CC)CC)cc1,23%,1%[59 µM],1%,13%,-8%
S=c1[nH]ncn1/N=C/c1ccc(Br)cc1,-5%,1.3µM*,-29%,-6%,7.9µM*
O=c1[nH]ccc2c(O)cccc12,4%,25µM*!,.,.,-18%
O=C(O)[C@H]1CCCN1S(=O)(=O)c1cccc2cccnc12,35%,13%[12.7 µM],11%,.,-27%
CCOc1ccccc1-c1c2cc(O)c(=O)cc-2oc2cc(O)c(O)cc12,-91%,10µM*,7.1µM*,32µM*,1µM*
COCCn1c(C)cc(C(=O)COC(=O)c2cc3c(s2)CCC3)c1C,?,45µM*,40µM*,2%,35µM*
Cc1[nH]c(=O)[nH]c1CN1CCCCC1,.,?,-4%,8%,.
CCCCN(CC)S(=O)(=O)c1ccc(C(=O)N(CCCN(C)C)c2nc3cc(C)cc(C)c3s2)cc1,-22%,45µM*,?,50µM*,?
CCCSC1=N/C(=C\c2ccc3c(c2)OCO3)C(=O)S1,143%,123%[59 µM],81%,-6%,84%
CCc1cnc2c(c1SCC(=O)NCc1ccc(F)cc1)c(=O)n(C)c(=O)n2C,18%,1%[59 µM],1%,.,-10%
